Measurements from ChEMBL document CHEMBL4513216, “Probing the Open Global Health Chemical Diversity Library for Multistage-Active Starting Points for Next-Generation Antimalarials” (ACS Infect Dis, 2020).
Out of some 65,000 compounds screened, about 2,100 (3.2%) showed an effect of 50% or more. The median lay at about -52%. The entries come from a sample that favours strong results as a whole.

Tested on: Plasmodium falciparum
Test: Screen against P. falciparum Asexual Blood Stage (ABS), at 5uM
Type: functional, Dd2
Conditions: tested at 5 uM

Row | Structure (SMILES) | INHIBITION [%]
1 | CC(C)COc1ccccc1C(N)CC(C)C (stereo not drawn) | 28.3
2 | Cc1ccc(NC2CCN(C(=O)COCC3CC3)CC2)nn1 | -61.2
3 | NC(=O)Cn1cc(NC(=O)N2CCN(c3ccc(F)cc3)CC2)cn1 | -40.9
4 | O=C1C(NCc2nnc3n2CCCC3)CCN1c1ccccc1Cl (stereo not drawn) | -35.2
5 | Cc1ccc(-c2nnc(CN3CCc4nn(C)c(=O)cc4C3)o2)cc1 | -38.4
6 | O=C(c1cnco1)N1CCC(Cc2cnc3ccccc3c2)CC1 | -56.6
7 | Cc1ccc(CN2CC[C@@H]3[C@@H](CO[C@H]3CN3CCN(C)CC3)C2)cc1 | -1.6
8 | c1cnc(N2CCOC3(CCN(CC4CCCCC4)CC3)C2)nc1 | 57.2
9 | CCOC(=O)N1CCN(c2nc(NC3CC3)c3ccccc3n2)CC1 | 4.86
10 | COCCn1c2c(ccc1=O)CC(NCc1cnn(C)c1)CC2 (stereo not drawn) | -23.6
11 | COc1cc(N2CCCC(CO)(Cc3ccccc3F)C2)ncn1 (stereo not drawn) | -43.6
12 | CC1N(c2cnn(C)c2)C(=O)COC12CCN(c1ncccn1)CC2 (stereo not drawn) | -127
13 | COc1ncccc1CNC1CCc2c(ccc(=O)n2C)C1 (stereo not drawn) | -74.3
14 | CCOCCC1(C(=O)N2CCCC(c3ncc[nH]3)C2)CCCC1 (stereo not drawn) | -71.1
15 | Cc1cc(C[C@@H]2CCC[C@H]2NCc2ccccc2C)on1 | 65.1
16 | CCS(=O)(=O)Nc1ccc2oc(C)c(C(=O)OC)c2c1 | -54.7
17 | COc1cccc(C(=O)N2C[C@@H](c3ccccc3)[C@@H]3NCCCC[C@@H]32)c1 | 16.7
18 | CN1CCC2(C=C(C(=O)N(C)C)c3ccccc32)CC1 | 61.5
19 | O=C1COC2(CCN(CC3CC3)CC2)CN1c1ccsc1 | -43
20 | Cc1cc(=O)n2nc(-c3cccs3)nc2n1CC(=O)NC(C)C | -10.8
21 | c1cc(-c2cn3nccc3nc2C2CCCCC2)nc(N2CCCC2)n1 | 3.54
22 | COCCN1CCN(Cc2cnc(C(C)C)nc2)CC1 | -72.3
23 | Cc1cc(-c2nccs2)nc(C2CCN(Cc3ccc(F)cc3)CC2)n1 | 62.9
24 | CC(=O)N1CCN(C[C@H]2CC[C@@H](Cc3ccc4ncccc4c3)O2)CC1 | -16.4
25 | Cc1ccc(CN2C[C@@H]3CCCO[C@@H]3[C@H](N(C)Cc3ccco3)C2)o1 | 39.7
26 | CNC(=O)c1cn[nH]c1C1(C)CCCN(Cc2ccccn2)C1 (stereo not drawn) | 61.9
27 | COc1cccc(CN2CCCCC2CN2CCOCC2)c1F (stereo not drawn) | 4.8

Row | Structure (SMILES) | INHIBITION [%]
28 | O=C(CN1CCN(C(=O)c2cccc(-c3ccoc3)c2)CC1)C1CC1 | -3.7
29 | CCc1cnc(CNC(=O)NCCc2ccc(O)cc2)s1 | -13.3
30 | CC(C)(C)NC(=O)c1ccn(COc2ccccc2Cl)n1 | -35.7
31 | CN(C)CCN(CC1CCCO1)S(=O)(=O)NCc1ccccc1 (stereo not drawn) | 62
32 | NC(CC1CCCC1)c1ccc(Oc2ccccc2)cc1 (stereo not drawn) | 79.9
33 | Cc1ccc(C)c(S(=O)(=O)N2CCN(C)C3(CCC(=O)N(C)CC3)C2)c1 (stereo not drawn) | -107
34 | COc1cccc(-c2noc(C3CCN(Cc4ccccc4F)C3)n2)c1 (stereo not drawn) | -118
35 | Cc1cccc(CC(=O)N2CCOCC2c2c(C)n[nH]c2C)c1 (stereo not drawn) | -75.3
36 | O=C1CCCCCN1Cc1ncnn1Cc1c(F)cccc1Cl | -29.5
37 | COc1ccc(OC)c(CN2CCC(c3cc(O)nc(C)n3)C2)c1 (stereo not drawn) | -1.68
38 | COCC1Cn2nnc(-c3cnn(C)c3)c2CN1Cc1ccco1 (stereo not drawn) | -88.9
39 | CN1[C@@H](C(=O)NCC2CC2)C[C@H]2CN(Cc3cccc(C#N)c3)C[C@H]21 | 27.2
40 | O=C(NC1CCN(c2ncccc2F)C1)c1cccc(-n2ccnc2)c1 (stereo not drawn) | -41.7
41 | N#Cc1ccc(F)c(CN2CCCC2Cn2cccn2)c1 (stereo not drawn) | -15.1
42 | OCC1CCN(C[C@@H]2CN(C3Cc4ccccc4C3)C[C@@H]2CO)CC1 | 66.4
43 | CSc1ccc(CN2C[C@@H]3CC[C@@](O)(c4ccc(C)cn4)[C@@H]3C2)cc1 | 57.5
44 | CN(C)C(=O)C1CCCN(C(=O)c2ccccc2-n2cc(CN)cn2)C1 (stereo not drawn) | 25.8
45 | CCOC(=O)N1CCCC2(CCN(Cc3ccccc3C#N)C2)C1 (stereo not drawn) | -71.9
46 | O=C(Cn1nc(-c2ccc(F)cc2)oc1=O)NCc1ccc(F)cc1 | -11.2
47 | Cc1ccc2c(c1)CN(C(=O)c1ccccc1F)C(CN(C)C)CO2 (stereo not drawn) | 50.4
48 | c1cnnc(N2CCCC2CNCc2csc(-c3ccco3)n2)c1 (stereo not drawn) | 41.4
49 | COc1ccc(-c2cn3c(n2)CO[C@@H](CNCc2nccn2C)C3)cc1 | 21.3
50 | Cc1cnc(CCN(C)C(=O)c2ccc(O)nc2C)s1 | -151
51 | O=C(O)c1ccccc1CN1CCC2(Cc3ccccc3CNC2=O)C1 (stereo not drawn) | -111
52 | O=C(CO)N1CCC(c2cncc(-c3cccc(Cl)c3)n2)CC1 | -122
53 | COc1cc(CNC2CCN(c3ccccc3)C2)cc(OC)c1OC (stereo not drawn) | 64.6
